# A selection: hits, their analogues and other compounds. The true share with any hit is near 3%.
# PMP22 txn = modulates PMP22 transcription in S16 Schwann cells | S16 Pmp22-F2sN Schwann cells, FLuc/NLuc coincidence luminescence, 24 h | Potency, µM (doses to about 57.5 µM), usual class: inhibitors | actives 2% (n = 43,000) | AID 1508649; active = clear falling dose curves in both reporters; inconclusive = both reporters move, but less clearly or upward; inactive = either reporter flat; the % is the NLuc reporter signal
#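 qHTS, 1536-well. Cells seeded, compounds added by pin tool, 24 h 37C. Nano-Glo reagent 1 (lysis/FLuc), 10 min RT, read; Stop&Glo, 10 min RT, read NLuc.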
# p53null 32C kill = kills p53 null cells at the permissive temperature; Potency, µM (titrated, usually from 46.1 µM), usual class: cytotoxic; H1299-neo p53 null cells, ATP luminescence, 24 h, 32C; actives 0.62% (n = 55,000); also: nearly all actives have a fitted effect of over 55% in size
#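 We seeded p53-null H1299-neo cells, incubated them overnight at 37C, and added compounds across a range up to 46 uM. After 24 hours at 32C, ATP reagent was applied for 20 min at room temperature and luminescence recorded.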
# SKOV3 invasion = inhibitors of ovarian cancer cell adhesion and invasion in omental model. actives 0.1% (n = 46,000). AID 1963576. Potency, µM (series often up to 45.8 µM), most hits filed as inhibitors. SKOV3ip1-GFP adhesion/invasion on 3D omental model, fluorescence; also: nearly all actives have a fitted effect of over 65% in size
#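 Adhesion/invasion was scored as fixed GFP-labeled SKOV3ip1 cell counts (488/509 nm), normalized to DMSO and tomatine controls. Cancer cells in serum-free medium, with four compound doses (0.36-46 umol/L), sat 2 hr at RT then 16 hr at 37 C on a 48 hr fibroblast/mesothelial/ECM culture.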
# p53null 39C kill = kills p53 null cells at the nonpermissive temperature; Potency, µM (top dose mostly 46.1 µM), most hits filed as cytotoxic; H1299 p53-null (neo) cells, 39C, ATPlite viability, 24 h; actives 0.97% (n = 55,000); also: nearly all actives have a fitted effect of over 50% in size
#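 Luminescent ATP signal reported cell survival after H1299 lines (neo, p53 null; or p53 A138V) received up to 46 uM compound and 24 hr incubation at 39C.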
# pS6 MEF inh = inhibitors of mTORC1 signaling in Tsc2-/- p53-/- MEF cells; Potency, µM (doses to about 38.3 µM), usual class: inhibitors; AID 493208; actives 0.78% (n = 44,000); Tsc2-/- p53-/- MEF, phospho-rpS6 immunofluorescence/PI, 24 h; also: nearly all actives have a fitted effect of over 50% in size
#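 Compounds act on Tsc2-/-, p53-/- fibroblasts carrying an empty vector for 24 h before fixation and dual staining for phospho-S6 and DNA (propidium iodide). Values are percentages of cells above a rapamycin-defined pS6/PI threshold.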
# S16 viability = toxic to S16 Pmp22-F2sN Schwann cells. S16 Pmp22-F2sN Schwann cells (luciferase reporters placed in the Pmp22 gene) viability, CellTiter-Glo, 24 h. Potency, µM (top dose mostly 57.5 µM), usual class: cytotoxic. actives 0.48% (n = 43,000). AID 1508642; also: nearly all actives have a fitted effect of over 65% in size
#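 Luminescence from CellTiter-Glo, read by CCD camera after a 15 min room-temperature incubation, served as the viability signal. Reporter Schwann cells (S16 Pmp22-F2sN) had been treated with pin-transferred compounds for 24 h at 37C.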
# Numbers stand for hits; n = inactive; u = inconclusive; x = no result given; [ ] = dose if it differs, or a comment. Unless noted, calls follow the shape of the dose curve; as a rule, active = well fitted curve in the direction sought with a large enough effect; inconclusive = small, poorly fitted or top-dose-only effect, or another doubt; inactive = no such curve, though single readings can be large; an effect the other way counts as inactive or inconclusive.
SMILES,PMP22 txn,p53null 32C kill,SKOV3 invasion,p53null 39C kill,pS6 MEF inh,S16 viability
O=C1NC(=O)C(=Cc2ccc(-c3ccc(F)cc3O)o2)S1,x,x,n,x,x,x
Cc1cccc(NC(=O)CSc2nnc(-c3ccccc3C)o2)c1,x,n,x,10µM,x,x
COc1ccc(N(Cc2ccccc2)C(=O)c2nc(S(C)(=O)=O)ncc2Cl)cc1,1.78µM,12.6µM,u,11.2µM,2.07µM,4.47µM
CCN(CC)Cc1ccc2cc(COC(=O)Nc3ccc(C(=O)NO)cc3)ccc2c1,x,x,n,x,x,x
N#Cc1c(-n2ncnc2-c2ccc(F)cc2)sc2c1CCCCC2,n,10µM,n,u,n,n
CC(C)NC(=O)C1CCC(Cn2c(=O)c3sccc3n(CC(=O)Nc3ccccc3)c2=O)CC1 (stereo not given),u,n,n,n,n,25µM
CCc1nn(CC(=O)NCc2ccccc2Cl)c(=O)c2cccn12,n,n,n,16µM,2.6µM,n
Cc1cnc(-c2cc(N3CCN(C(=O)CCS(C)(=O)=O)CC3)ncc2Cl)c(C)c1,x,x,n,x,x,x
CCc1c(C)sc2c1CCN(Cc1cccc(OC)c1)C2c1ccccc1 (stereo not given),9.5µM,n,n,u,n,u
CCCSc1ncc(Cl)c(C(=O)N(Cc2ccccc2)c2ccc(OC)cc2)n1,u,n,u,n,n,n
COCCOc1nc(-c2ccc(Cl)c(Cl)c2)n(-c2ccc(NC(=O)CCl)cc2)n1,x,x,n,x,x,x
Cc1ccc(-n2c(C)cc(/C=C(\C#N)C(=O)Nc3ccc(C)c(C)c3)c2C)cc1,n,n[9.22 µM],n,n,n,n
Cc1oc(-c2cccc(Cl)c2)nc1CN1CCCC(C(=O)NCc2ccc(F)cc2)C1 (stereo not given),u,n,n,u,n,n
Cc1nn(-c2ccccc2)c2sc(C(=O)Nc3cccc(O)c3)cc12,u,n,n,25µM,n,u
Cn1c(=O)c2c(nc(NCc3ccccc3)n2Cc2ccccc2)n(C)c1=O,13µM,n,n,n,n,u
Cc1ccc2sc(N(CCCN(C)C)C(=O)c3ccco3)nc2c1C,u,n,n,u,12µM,u
COc1cccc(-c2noc(-c3cc4ccccc4oc3=O)n2)c1OC,n,n,n,n,n,n
CC(/C=N/Nc1nc2ccccc2[nH]1)=C\c1ccccc1,x,7.94µM,x,u,x,x
CC(C)(O)CC[C@@H](O)[C@](C)(O)[C@H]1CC[C@@]2(O)C3=CC(=O)[C@@H]4C[C@@H](O)[C@@H](O)C[C@]4(C)[C@@H]3CC[C@]12C,x,x,n,x,x,x
CCN1CCC(N(Cc2ccc(F)cc2)C(=O)Nc2cc(Cl)ccc2C(=O)OC)CC1,u,n,11µM,n,u,u
CCCCOCCOc1nc(-c2ccc(C(=O)O)c(F)c2)sc1C,x,x,n,x,x,x
C[C@]12CC[C@@H]3c4ccc(O)cc4CC[C@H]3[C@H]1C[C@@H](O)[C@H]2O,x,x,n,x,x,x
O=C(Nc1cccc(C(=O)N2CCCCC2)c1)c1nsc2ccccc12,n,u,n,10µM,n,n
CCN(CC)C(=O)c1ccc(S(=O)(=O)N2CCC(c3nc4ccccc4s3)CC2)cc1,x,n,x,n,x,x
N#C/C(=C\c1ccc(-c2ccc(F)cc2F)o1)c1nc2ccccc2[nH]1,u,u,n,u,13µM,n
SMILES,PMP22 txn,p53null 32C kill,SKOV3 invasion,p53null 39C kill,pS6 MEF inh,S16 viability
CN1CCN(c2ncc(-c3cc(Cl)cc(Cl)c3Cl)c(N)n2)CC1,x,x,n,x,x,x
O=C(CSc1nnc(-c2ccc([N+](=O)[O-])cc2)o1)Nc1ccccc1,n,u,n,6.3µM,n,n
Cc1cc(C)c(NS(=O)(=O)c2ccc(-c3cnc(C4CC4)o3)cc2)c(C)c1,u,n,n,u,u,0.79µM
CN(C)c1nc(Cc2ccc(NC(=O)c3ccc4ccccc4c3)cc2)nc(Cl)c1CC(=O)O,x,x,n,x,x,x
COC(=O)c1cc(NC(=O)Cn2ncc3c([nH]c4ccccc43)c2=O)cc(C(=O)OC)c1,n,n,n,n,n,n
C=CC(=O)N1CCC[C@@H](n2nc(-c3ccc(Oc4ccccc4)cc3)c3c(N)ncnc32)C1,x,x,n,x,x,x
Cc1ccc(OCCCn2c(CCNC(=O)C3CCCCC3)nc3ccccc32)c(C)c1,n,n,n,n,n,u
CC1CCN(c2ccc(-c3cccc(NS(=O)(=O)c4ccc(F)cc4F)c3)nn2)CC1,x,10µM,n,10µM,n,x
CCN(CCN(C)C)C(=O)C1CCN(S(=O)(=O)c2c(C)noc2/C=C/c2ccccc2F)CC1,u,n,n,u,18µM,u
COc1ccccc1NC(=O)CSc1nnc(-c2ccccc2C)o1,n,u,n,4µM,n,n
CC(C)S(=O)(=O)c1oc(-c2cccs2)nc1S(=O)(=O)c1ccc(F)cc1,1.7µM,u,u,n,0.58µM,3.2µM
Cc1oc(-c2cccc(Cl)c2)nc1CN1CCC(C(=O)NC(C)c2ccccc2)CC1 (stereo not given),u,n,n,n,n,n
C[C@@H]1CCN(C(=O)CC#N)C[C@H]1N(C)c1ncnc2[nH]ccc12,x,x,n,x,x,x
CON=C(C(=O)N[C@@H]1C(=O)N2C(C(=O)O)=C(Cn3ccc(=N)n3CCO)CS[C@H]12)c1csc(N)n1,x,x,n,x,x,x
O=C(Nc1ccc(F)cc1)c1ncn(-c2ccccc2)n1,u,u,n,32µM,n,n
c1ccc2c(CCNc3ccc(Nc4ccncc4)cc3)c[nH]c2c1,x,x,n,x,x,x
CC(C)c1cc(C(C)C)c(CC(=O)NS(=O)(=O)Oc2c(C(C)C)cccc2C(C)C)c(C(C)C)c1,x,x,n,x,x,x
